# Measured values published in ChEMBL document CHEMBL3988442, “University of Dundee, Small-Polar-MMV Screening Library” (2021).
# The campaign covered roughly 48,000 compounds. About 13,000 (27%) showed an effect of 50% or more. The list shows a part of the results.
# Tested on: Wolbachia pipientis
# Assay: Anti-Wolbachia Cell-Based Screen
# Assay type: functional
# Set-up: scale not given: in the data most compounds retested in dose-response had high values
# Conditions: 5 µM
row,SMILES,Percent Effect [%]
1,CC(NC(=O)N(C)Cc1ccc2c(c1)OCO2)c1nncn1C (centres undefined),16.38
2,c1ccc(CN2CCCC(CNc3ncnc4c3CCNCC4)C2)cc1 (centres undefined),100.7
3,CCN1C[C@@H]2CN(C(=O)c3ccsc3)C[C@@H]2C1=O,-7.34
4,CCc1cc(C(=O)NCC2CCN(Cc3ccncc3)CC2)on1,4.058
5,Cn1nnc2c1CCN(C(=O)C1CC1)C2COCCN1CCCC1.O=C(O)C(F)(F)F (centres undefined),-5.654
6,Cc1oc(-c2ccccc2)nc1C(=O)NC1=NCCS1,-10.94
7,O=C(c1cnccn1)N1CCc2ncnc(C3CCOC3)c2CC1 (centres undefined),-0.4646
8,CN(C)c1cccc(C(=O)Nc2cnn(CC(N)=O)c2)c1,-9.995
9,Cc1noc(OCc2ccc(C#N)cc2)n1,3.288
10,Cc1nc(Cn2c3c(ccc2=O)CC(NC(C)C)CC3)cs1.O=C(O)C(F)(F)F.O=C(O)C(F)(F)F (centres undefined),95.6
11,O=C(O)CCCN1C[C@@H](c2ccccc2F)[C@@]2(CCCCC(=O)N2)C1,110
12,CC(C)c1cc(C(=O)N2CCCC(c3cc(=O)nc4n3CCC4)C2)no1 (centres undefined),118.8
13,CCN1Cc2c(C(=O)NC(C)C)ncn2-c2ccccc2S1(=O)=O,-5.811
14,CCC(Nc1ncccn1)c1cccnc1 (centres undefined),8.55
15,CN1CCC/C1=N\S(=O)(=O)c1ccc(NC(=O)c2ccco2)cc1,116.6
16,COc1ccc(CC(=O)N2CCCCC2Cn2cc(C)cn2)cc1F (centres undefined),102.6
17,NC(=O)C1CCN(CCCNC(=O)Nc2nccs2)CC1,104.9
18,Cn1c(C(=O)NC2CCCC2)nc2c1CCN(Cc1ccccc1)C2,4.267
19,O=C(O)C(F)(F)F.O=C(O)C(F)(F)F.O=C(c1c[nH]cn1)N1CCCn2c(CN3CCCCC3)nnc2C1,0.5876
20,CCc1cnc(CN(C)C2CCN(CCc3cccs3)C2)o1 (centres undefined),3.074
21,Cc1ncc2c(n1)CCN(C(C(N)=O)c1ccccc1)C2 (centres undefined),-10.42
22,Cn1ccnc1C(=O)N[C@@H]1CN(Cc2cccs2)[C@@H]2CCCO[C@@H]21.O=C(O)C(F)(F)F,-0.1124
23,COCc1nc(CNC2CCN(C(C)C)CC2)no1,-1.626
24,COCC(=O)N1CCc2ccc(=O)n(Cc3csc(C)n3)c2CC1.O=C(O)C(F)(F)F,-6.118
25,Cc1nccn1-c1ccc(=O)n(CCNC(=O)c2ccncc2)n1,97.47
26,CSCCCNc1nccc(-c2cc(C(=O)O)ccn2)n1,-11.9

row,SMILES,Percent Effect [%]
1,COC(=O)C(O)C1CCN(CCc2ccc(C)cc2)CC1 (centres undefined),-9.232
2,Cc1ccc(C)c(NC(=O)Cn2nc(C)c(C#N)c2N)c1,-3.359
3,Cc1ccc(C(=O)N(Cc2cccc(F)c2)C2CC2)c(=O)[nH]1,-0.8552
4,O=C(CC1CC1)N1CCO[C@H]2[C@H](OCCCn3cccn3)CC[C@@H]21.O=C(O)C(F)(F)F,104.8
5,CC(=O)N1CCC(N2CCOC[C@H]2c2nc(-c3ccncc3)c[nH]2)CC1,-16.93
6,CCOc1ccc(CN2CCCC(c3nn(C)c(=O)n3CC)C2)cn1 (centres undefined),24.07
7,O=C(NCCc1nncn1C1CC1)C1SCCc2sccc21 (centres undefined),-5.898
8,O=C(NCCc1nncn1C1CC1)C1(Cc2ccccc2)CCC1,0.4274
9,Cc1cnc(C)c(-c2cc(O)c3c(c2)CN(c2nccs2)CCO3)n1,-4.792
10,Cc1cc(CNC(=O)c2cn(CCC3CCCCN3)nn2)on1 (centres undefined),-16.72
11,COc1ccc(CN2C[C@@H]3COC[C@H](N4CCN(C)CC4)[C@@H]3C2)cc1.O=C(O)C(F)(F)F.O=C(O)C(F)(F)F.O=C(O)C(F)(F)F,-28.1
12,Cc1ccc(CN2CCc3c(nnn3C)C2COCc2ccccc2)s1.O=C(O)C(F)(F)F (centres undefined),-9.551
13,FC(F)(F)Oc1ccc(CN2CCCC(n3cncn3)C2)cc1 (centres undefined),13.2
14,Cc1ccc(CNc2ccc(C(=O)N3CCNC(=O)C3)cn2)cc1,3.114
15,Nc1nccc(NCc2cc3n(n2)CCCN(C2CCCCC2)C3)n1,13.65
16,O=C(CCc1ccsc1)NCc1ccnc(OC2CCOCC2)c1,-13.16
17,CN(C)C(=O)CN1CCC2(CCCN(Cc3cccs3)C2)C1=O.O=C(O)C(F)(F)F (centres undefined),-0.327
18,CCN1CCC(N2C[C@@H](C(=O)O)[C@H](c3cccc(OC)c3)C2)CC1,12.25
19,O=C(Cc1ccsc1)N1CCC(n2nc(-c3ccco3)ccc2=O)CC1,-9.761
20,Cc1ccccc1C(C#N)NC(=O)CCCOc1cccnc1 (centres undefined),81.76
21,O=C(C1CCN(Cc2nc(-c3ccco3)no2)CC1)N1CCCC1,109.9
22,COCc1nc(C(=O)N2CCCC(n3ccnc3)C2)cs1 (centres undefined),102.7
23,c1cncc(C2=NOC3(CCN(Cc4c[nH]c5ccccc45)CC3)C2)c1,119
24,CS(=O)(=O)N1CCC(NC(=O)COc2ccc3ccccc3c2)CC1,103.7
25,CCCN1CCc2nc(SCc3ccccc3)[nH]c(=O)c2C1,19.11
26,O=c1nc(SCc2cccnc2)c2c(n1CCO)CCC2,-0.5534

row,SMILES,Percent Effect [%]
1,CN(CCOCC1CC1)C(=O)Nc1ccc([S+](C)[O-])c(F)c1 (centres undefined),94.49
2,Cc1cnn(CC2CN(Cc3nc4cccnc4[nH]3)CCO2)c1 (centres undefined),117.2
3,CNc1cc(N2CCCC2CNCc2ccc(Cl)o2)ncn1 (centres undefined),6.692
4,CCS(=O)(=O)N1CCC[C@]2(C(=O)N(C)C)CN(c3ccccn3)C[C@@H]2C1.O=C(O)C(F)(F)F,-14.88
5,OCC1CCCN1c1cc(NCc2ccsc2)ncn1 (centres undefined),106
6,COc1cc(CN2CCCC(Nc3cccc(F)c3)C2)cc(Cl)c1O (centres undefined),5.248
7,COC(=O)N1CCCCC1C(=O)N1CCCN(c2ccnc(C)c2)CC1 (centres undefined),2.606
8,CN(C)CC1(O)CCN(S(=O)(=O)c2ccc(Cl)cc2)C1 (centres undefined),106.4
9,CC1CCN(C(=O)CN(Cc2ccco2)C2CC2)CC1,16.65
10,Cc1ncc(C(=O)N2CC(C(=O)N3CCOCC3)C2)c(C)n1,106.6
11,CCc1cnc(CCNC(=O)N2CCCC(c3ncc[nH]3)C2)s1 (centres undefined),-8.688
12,COCCN1CCO[C@H]2CCN(C(=O)c3cccs3)CC[C@@H]21.O=C(O)C(F)(F)F,9.308
13,COc1ccc(Oc2ncccc2NC(=O)N2CCOCC2C)cc1 (centres undefined),-2.613
14,COC(=O)c1ccc(N2CCC(C(O)c3ccccc3)CC2)nn1 (centres undefined),-10.77
15,CN(C)S(=O)(=O)N1CCCC1CC(=O)c1cccs1 (centres undefined),-13.45
16,COc1ccc(C)cc1CN1CCCC1Cn1nc(C)nc1C (centres undefined),2.525
17,Cc1ccc(N2CCCN(C(=O)C(C(C)C)n3cncn3)CC2)nn1 (centres undefined),1.391
18,Cn1ccc2cc(CC3COCCN(C(=O)c4cccnc4)C3)ccc21 (centres undefined),69.9
19,COCc1noc(C2(c3ccc(Br)cc3)CCOCC2)n1,-15.05
20,CCCC(Nc1c(C#N)c(=O)n(C)c(=O)n1C)c1ccc(F)cc1F (centres undefined),-0.1424
21,c1cc(CNc2nnc(Cc3ccsc3)o2)cs1,-17.73
22,CCc1ncncc1C(=O)N1CCOC(c2nc(C)n[nH]2)C1 (centres undefined),2.402
23,Cc1ccc(=O)n(CC(=O)N2CCCC(c3nc(C)c(C)s3)C2)n1 (centres undefined),-3.398
24,O=C1CC(c2ccsc2)c2c(n(C3CCOCC3)[nH]c2=O)N1 (centres undefined),5.675
25,CN(C)C1CCCN(C(=O)NCCNC(=O)C2CCCC2)C1 (centres undefined),2.147
26,CNC(=O)[C@@H]1C[C@@H](n2cc(-c3ccc(CN4CC=CC4)cc3)nn2)CN1,109.8

row,SMILES,Percent Effect [%]
1,O=C(OCc1ccccc1)c1cccc(NC(=O)C2COCCO2)c1 (centres undefined),-10.37
2,CNc1cc(C)nc(N2C[C@@H](C(=O)O)[C@H](C3CC3)C2)n1,7.259
3,CC1Cc2ccccc2N1C(=O)Cn1nc(-c2cccs2)cc(N)c1=O (centres undefined),146.8
4,C=C/C=c1\c(=C/C)oc2c(NCc3ccccc3)ncnc12,107.1
5,CS(=O)(=O)CCC(=O)NC1(c2cccc(Br)c2)CC1,-24.79
6,Cc1ccc(NC(=O)NCC2CCS(=O)(=O)C2)cc1Cl (centres undefined),41.82
7,Cc1ccccc1CNC(=O)Cc1c(C)nc2cc(=O)[nH]n2c1C,1.807
8,O=C(c1ccco1)N1CCCC2(CN(Cc3ccoc3)CCO2)C1 (centres undefined),-2.684
9,COc1c(F)cc(CN2CCCC3(CC2)CNC(=O)O3)cc1Cl (centres undefined),-2.576
10,CC(C)CN1C(=O)C2(CCCC2)NC1c1c[nH]nc1-c1cccnc1 (centres undefined),-9.401
11,CCc1n[nH]c(C2CN(CC(=O)N(C)Cc3ccco3)CCO2)n1 (centres undefined),-22.35
12,Cc1nc(C2CCN2c2ncccn2)cc(N(C)C)n1 (centres undefined),87.93
13,Cc1nc(C)c(COc2ccc(N(C)S(C)(=O)=O)cc2)s1,-26.99
14,O=C(c1cccnc1)N1CC(S(=O)(=O)c2ccc(Cl)cc2)C1,139.6
15,O=C(O)C(F)(F)F.O=C([C@H]1CC[C@@H]2[C@@H](CCN2Cc2nccs2)O1)N1CCCCO1,-6.039
16,NC(=O)Cn1nc(-c2ccccc2F)ccc1=O,144.8
17,O=C1C[C@H]2CC[C@@H](CN1)N2C(=O)CCc1ccsc1,104.7
18,O=C(c1ccsc1)N1CCc2c(nc(-c3ccncc3)[nH]c2=O)C1,-0.2016
19,CN(C)CC(=O)N1CCC2(CC1)COc1ccccc1S(=O)(=O)N(C)C2,75.94
20,CC(NC(=O)Nc1nccs1)c1ccc(S(C)(=O)=O)cc1 (centres undefined),7.495
21,CCc1nccn1C1CCCN(C(=O)Cc2cn3ccccc3n2)C1 (centres undefined),11.58
22,CN(C)Cc1nnc(C2CCCN(Cc3ccc(Cl)s3)C2)n1C (centres undefined),-1.038
23,CC(C)(O)CCc1cccc(C(=O)N2CCC[C@H]2CN2CCCC2)c1,96.29
24,COCC(=O)N1Cc2ccnn2CC(COCCN(C)C)C1.O=C(O)C(F)(F)F.O=C(O)C(F)(F)F (centres undefined),-12.14
25,O=C1N[C@@H]2CCN(C(=O)C3CCC3)[C@@H]2C(=O)N1c1ccc(F)cc1,10.21
26,CN1[C@H](CO)C[C@H](CNCc2ccc(CO)o2)[C@@H]1c1ccccc1F,-6.438
